Compounds without any hit were thinned out: in the full panel of roughly 83,000, 20% have a hit.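 The endpoint reported here, percent growth, reads 100 for growth as untreated, 0 for no net growth and -100 for all cells dead.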 Unmarked numbers belong to inactive results. Calls of active or inactive are those of the source. The calls were made as follows: active = growth percent below 10; inactive = the rest.
Columns and labels:
Experiment in all cases: NCI-60 one-dose screen, 48 h (100 = growth as untreated, 0 = no growth, -100 = all killed)
Settings in all cases: 10 µM unless noted
DU-145 prostate = test system: DU-145 prostate
MALME-3M melanoma = test system: MALME-3M melanoma
MDA-MB-231 breast = test system: MDA-MB-231 breast
RXF 393 renal = test system: RXF 393 renal
SF-268 CNS = test system: SF-268 CNS
SF-295 CNS = test system: SF-295 CNS
SF-539 CNS = test system: SF-539 CNS
UACC-257 melanoma = test system: UACC-257 melanoma
M14 melanoma = test system: M14 melanoma
HCT-15 colon = test system: HCT-15 colon
HT29 colon = test system: HT29 colon
SNB-75 CNS = test system: SNB-75 CNS
SNB-19 CNS = test system: SNB-19 CNS
U251 CNS = test system: U251 CNS
PC-3 prostate = test system: PC-3 prostate
SK-MEL-5 melanoma = test system: SK-MEL-5 melanoma
UACC-62 melanoma = test system: UACC-62 melanoma
LOX IMVI melanoma = test system: LOX IMVI melanoma
SK-MEL-28 melanoma = test system: SK-MEL-28 melanoma

Compound	growth (DU-145 prostate)	growth (MALME-3M melanoma)	growth (MDA-MB-231 breast)	growth (RXF 393 renal)	growth (SF-268 CNS)	growth (SF-295 CNS)	growth (SF-539 CNS)	growth (UACC-257 melanoma)	growth (M14 melanoma)	growth (HCT-15 colon)	growth (HT29 colon)	growth (SNB-75 CNS)	growth (SNB-19 CNS)	growth (U251 CNS)	growth (PC-3 prostate)	growth (SK-MEL-5 melanoma)	growth (UACC-62 melanoma)	growth (LOX IMVI melanoma)	growth (SK-MEL-28 melanoma)
COC1=CC(=O)c2ccccc2C1=O	88.8%	72.4%	99.1%	118%	102%	104%	124%	59.9%	87.2%	99.7%	38.9%	33.7%	105%	52.6%	65.7%	47.8%	74.2%	4.09% (active)	90%
COCCCN1CC(O)=C(c2nc(-c3ccc(C)cc3)cs2)C1=N	102%	101%	96.1%	94.3%	223%	123%	96.9%	83.7%	100%	110%	128%	154%	98.6%	100%	94.3%	103%	103%	102%	159%
O=[N+]([O-])c1ccc(N=Nc2cc(S(=O)(=O)O)c3cccc(S(=O)(=O)O)c3c2O)cc1	132%	84.5%	112%	121%	115%	125%	104%	113%	97.6%	118%	111%	104%	112%	104%	98.5%	104%	108%	106%	117%
Cn1cc(-c2nc(-c3c[nH]c4c(Cl)nccc34)cs2)c2cc(Br)ccc21	80.3%	118%	96.9%	95.9%	105%	91.4%	82.5%	54.1%	73.5%	66.5%	74.9%	94%	97.6%	77.9%	81.2%	88%	80.3%	73.4%	88.9%
Oc1cccc(CCc2ccc(Oc3cc(CCc4cccc(O)c4)cc(O)c3O)cc2)c1	88.8%	110%	72.8%	81%	51.7%	96.7%	73.9%	95.6%	81.2%	39.1%	99.2%	72.8%	89%	74.5%	63.5%	70.2%	73.3%	62.7%	88.6%
O=C(CSc1nc2ccccc2[nH]1)NCc1ccccc1	110%	109%	103%	101%	98%	102%	95.6%	100%	107%	105%	99.4%	74.5%	97.8%	106%	–	102%	95.2%	98.3%	–
Cc1cc(Cl)nc(N(CCNc2ccnc3cc(Cl)ccc23)Cc2ccccn2)n1	73%	100%	57.2%	59.1%	83.4%	80.4%	6.88% (active)	68.1%	62.5%	48.7%	24.7%	78.6%	62.5%	26.8%	56.9%	41.3%	66.3%	58.4%	62.1%
Cc1ccc(-c2nc3ccccn3c2/C=C2/C(=O)Nc3cc(Cl)ccc32)cc1	65.5%	76.1%	76%	77.8%	63.3%	64.5%	79.7%	91.1%	80.4%	53.3%	66.5%	61.8%	87.5%	96.4%	70.1%	71.9%	74.1%	53.8%	91.8%
